Screens from PubChem.
Hits are enriched below; roughly 0.45% of the tested compounds scored in any of these assays.
FMDV antiviral: Primary qHTS Assay for Foot and Mouth Disease Virus Antivirals against NCGC Sytravon and CBC Compound Libraries: Firefly Luciferase Signal; 120,000 tested, 0.23% active; AID 1745856, 2022; Potency, µM (highest dose often 57.5 µM), for inactives: at the top dose activity change, negative = inhibition, usual class: inhibitors; FMDV antiviral cell assay, firefly luciferase signal; also: nearly all actives have a fitted effect of over 60% in size
FMDV RLuc: Primary qHTS Assay for Foot and Mouth Disease Virus Antivirals against NCGC Sytravon and CBC Compound Libraries: Renilla Luciferase Signal; 120,000 tested, 0.32% active; Potency, µM (top dose mostly 57.5 µM), for inactives: at the highest dose activity change, negative = inhibition, usual class: inhibitors; FMDV replicon cells, Renilla luciferase signal; also: nearly all actives have a fitted effect of over 55% in size
* hit, by the source's call; ? = inconclusive; [ ] = another dose, or the depositor's remark. Calls follow the shape of the full dose curve. % is scaled to controls: 0 for no effect and ±100 for the full control effect; potency is read from the fitted curve at half-maximal effect.

SMILES	FMDV antiviral	FMDV RLuc
COc1ccc(NC(=O)COc2c(C)cccc2C)c2cccnc12	30.0%	0.0%
CC(=O)c1cccc(NS(=O)(=O)c2ccc(-c3cnc(C4CC4)o3)cc2)c1	8.91µM*	-21.2%
O=C(/C=C/C(=O)c1ccc(Cl)cc1)c1ccccc1	210.5%	15.8%
COc1ccc(Cl)cc1NC(=O)c1cnc(Nc2ccccc2OC)c2ccccc12	24.6%	31.4%
COc1ccc(-c2noc(CCCC(=O)Nc3cccc(Cl)c3C)n2)cc1	-14.2%	-12.4%
CC1CCCN(c2oc(-c3ccc(Cl)cc3)nc2C#N)C1 (stereo not drawn)	3.4%	-5.0%
CC(=O)OC1CCC2(/C=N/O)[C@H]3CCC4(C)C(C5=CC(=O)OC5)CCC4(O)[C@@H]3CCC2(O)C1 (stereo partly drawn)	0.794µM*	1µM*
CS(=O)(=O)N1CCCc2cc(C(=O)c3cc4ccccc4o3)ccc21	-17.3%	?
COc1ccc(C(=O)/C=C/c2ccccc2OCC#N)c2ccccc12	?	25.1µM*
Cc1nc(CN2CCN(CCOc3ccc(Cl)cc3)CC2)no1	-12.9%	-25.0%
COc1ccc(S(=O)(=O)N(C)C)cc1NC(=O)Cc1nn(C)c(=O)c2ccccc12	0.0%	29.0%
Cc1nc(/C=C/c2ccc(Cl)cc2)sc1C(=O)O	0.891µM*	12.0%
Cc1cc(NC(=O)C(C)OC(=O)c2cc3c(s2)CCC3)no1 (stereo not drawn)	9.9%	-2.4%
Oc1ccc2c(c1)OCCOCCOc1cc(O)ccc1OCCO2	19.5%	10.1%
COc1ccc(CNCCc2ccc(Cl)cc2)cc1	7.4%	-27.5%
Cc1cc(C)c(NS(=O)(=O)c2cccc(C(F)(F)F)c2)c(C)c1	-7.6%	9.4%
Nc1nccnc1C(=O)NCc1ccc(O)cc1	12.8%	18.3%
COCCn1c(SCc2nc(-c3cccc(C(F)(F)F)c3)no2)nc2ccsc2c1=O	-15.8%	-14.8%
Fc1ccc(-c2ccc(CNCC3CCNCC3)o2)cc1	-27.3%	-28.5%
COc1cc(OC)c(NC(=O)NCc2ccc3c(c2)CCN3C(=O)c2ccccc2)cc1Cl	0.0%	22.4µM*
CCc1ccc2occ(CC(=O)Nc3ccc(C)c(C)c3)c2c1	25.1µM*	?
CC(NC(=O)c1nn(C)c(=O)c2ccccc12)c1ccccc1 (stereo not drawn)	8.0%	6.2%
O=C1C(=C(c2ccccc2)c2ccccc2)C(Cl)C(Cl)(Cl)c2ccccc21 (stereo not drawn)	?	11.2µM*
COc1ccc(C(=O)Nc2nc(-c3nnn(-c4ccccc4Br)c3C)ns2)cc1	14.1µM*	14.1µM*
COc1ccc(-c2csc3ncnc(N4CCN(Cc5ccccc5)CC4)c23)cc1	14.8%	-6.9%
SMILES	FMDV antiviral	FMDV RLuc
O=C(Nc1nc(-c2ccc(Cl)cc2Cl)cs1)C1CCN(C(=O)c2ccco2)CC1	?	35.5µM*
O=C(C1CCN(S(=O)(=O)c2cccs2)CC1)N1CCN(c2cccc(Cl)c2)CC1	3.0%	-0.6%
O=[N+]([O-])c1ccc(/C=N/NC(=S)Nc2ccccc2)cc1	0.0%	25.3%
CCc1c(C)sc(NC(=O)c2c(F)c(F)c(F)c(F)c2F)c1C#N	-6.6%	-8.4%
CCC1CCCCN1S(=O)(=O)c1ccc(NC(=O)c2snnc2C)cc1 (stereo not drawn)	17.8µM*	?
CC(C)=CC1C(C(=O)Nc2cccc(OC(F)F)c2C)C1(C)C (stereo not drawn)	-7.2%	15.0%
O=C(Nc1nc2ccc(F)cc2s1)c1ccc(CN2CCCCC2)cc1	40.5%	?
O=C1CCCc2c(O)cccc21	22.0%[11.5 µM]	-7.0%
CCc1ccc(CN2CCc3nc(N4CCN(c5ccccc5F)CC4)ncc3C2)cc1	-0.8%	-13.5%
O=C(Nc1ccccc1-n1cncn1)C1CC(=O)N(c2ccccc2Br)C1 (stereo not drawn)	-3.7%	-1.1%
COc1ccc(CCNCc2ccc(Cl)cc2)cc1	1.7%	8.91µM*
Cc1cc(C(=O)Cn2c(Cl)nc3c2c(=O)n(C)c(=O)n3C)c(C)n1C	34.8%	14.6%
CC1OC(OC2C(O)CC(OC3C(O)CC(OC4CCC5(C)C(CC[C@@H]6[C@@H]5CCC5(C)C(C7=CC(=O)OC7)CCC65O)C4)OC3C)OC2C)CC(O)C1O (stereo partly drawn)	0.251µM*	0.562µM*
CCc1c(C)sc(NC(=O)C(F)(F)C(F)(F)C(F)(F)F)c1C#N	?	10µM*
Cc1[nH]c(=S)sc1Cc1cccc(C(F)(F)F)c1	-11.9%	4.8%
CC12CC[C@H]3[C@@H](CCC4(O)CC(O)CCC34/C=N/O)C1(O)CCC2C1=CC(=O)OC1 (stereo partly drawn)	1.41µM*	1.78µM*
C=CCNc1nc(-c2c(N)n(CC(C)C)c(=O)n(C)c2=O)cs1	-6.2%	-12.5%
COC1C(O)CC(OC2C(O)CC(OC3C(O)CC(OC4CCC5(C)C(CCC6[C@@H]5CC(O)C5(C)C(C7=CC(=O)OC7)CCC65O)C4)OC3C)OC2C)OC1C (stereo partly drawn)	?	0.501µM*
COc1ccc(-c2cnnn2-c2ccc(NC(=O)c3ccc(S(=O)(=O)N(C)C)cc3)cc2)cc1	?	6.31µM*
COc1ccc(C(=O)Nc2ccc(S(=O)(=O)N(Cc3ccccc3)c3ccccc3)cc2)cc1	5.01µM*	5.01µM*
O=[N+]([O-])c1ccccc1/C=N/Nc1ccc(S(=O)(=O)Nc2cccc(Cl)c2)cc1[N+](=O)[O-]	11.2µM*	-77.1%
COc1ccc(-c2nc3c(s2)CN(C(C(=O)O)c2c[nH]c4ccc(Br)cc24)CC3)cc1 (stereo not drawn)	-10.4%	6.5%
COc1cccc(N2CCN(c3ncc4c(n3)CCN(Cc3ccc(Br)cc3)C4)CC2)c1	7.08µM*	3.98µM*
Cc1ccc(CC(=O)N2CCC(NS(=O)(=O)c3ccc(C)cc3)CC2)cc1	-8.2%	111.4%
O=C(C1CCN(S(=O)(=O)Cc2c(F)cccc2Cl)CC1)N1CCCC1	18.4%	16.8%
SMILES	FMDV antiviral	FMDV RLuc
Cc1ccc(OCCSc2nnc(COc3ccc(Cl)cc3)n2C)cc1	-3.5%	43.1%
COc1cc(C(=O)Nc2ccccc2-c2nc(-c3ccc(C)cc3)no2)cc(OC)c1OC	-15.2%	35.5µM*
NC(=S)NNc1ccccc1	0.0%	0.9%
CC(C)(CNC(=O)Cc1ccccc1)CNC(=O)Cc1ccccc1	-6.7%	19.1%
O=C(CSc1nncn1-c1ccccc1)Nc1cccc(S(=O)(=O)N2CCCCC2)c1	15.2%	17.7%
O=C(Cc1cccc(F)c1)NCCc1c[nH]c2ccccc12	10.1%	0.3%
COC1CC(OC2CCC3(C)C(CC[C@@H]4[C@@H]3CCC3(C)C(C5=CC(=O)OC5)C(OC(C)=O)CC43O)C2)OC(C)C1O (stereo partly drawn)	-82.6%	-75.6%
CCc1ccc(-c2nnn(CC(=O)N3CCCC3c3ccc4c(c3)OCCO4)n2)cc1 (stereo not drawn)	-12.2%	-16.2%
CCN(Cc1ccccc1)c1sc(S(C)(=O)=O)nc1S(=O)(=O)c1ccc(C)cc1	-3.4%	159.7%
CSc1ncc(Cl)c(C(=O)N(Cc2ccc(C)cc2)C2CCS(=O)(=O)C2)n1 (stereo not drawn)	-13.6%	19.1%
COC1C(O)C(C)OC(OC2CCC3(C)C(CC[C@@H]4[C@@H]3CCC3(C)C(C5=CC(=O)OC5)C(O)CC43O)C2)C1O (stereo partly drawn)	2.24µM*	5.62µM*
CNC(=O)c1cccc(OCc2coc(-c3cccc(F)c3)n2)c1	-15.6%	12.6µM*
O=C(Nc1ccc(-n2cccn2)c(F)c1)C1CCN(C(=O)c2ccco2)CC1	-6.9%	-19.3%
C[N+](CCOCc1ccccc1)(CCOCc1ccccc1)CCOCc1ccccc1	?	28.2µM*
Cc1ccc(O)c(C(=O)c2cc(C#N)c(=O)n(-c3ccccc3C(=O)O)c2)c1	19.8%	-3.7%
COC(=O)c1ccc(NC(=O)CN(C)S(=O)(=O)c2ccc3c(c2)CCCC(=O)N3)cc1	-3.0%	0.9%
CCOc1ccc(NC(=O)c2cccc(Nc3ccnc(-c4ccc(F)cc4)n3)c2)cc1	21.5%	?
CC(=O)c1c(C)[nH]c(C(=O)C(C)OC(=O)c2cc(Cl)ccc2F)c1C (stereo not drawn)	19.5%	15.9%
CCc1cc2c(=O)c(Oc3ccc(F)cc3)c(C(F)(F)F)oc2cc1OC(C)=O	14.1µM*	10µM*
C[C@H]1O[C@@H](O[C@H]2[C@@H](O)C[C@H](O[C@H]3[C@@H](O)C[C@H](O[C@H]4CC[C@@]5(C)[C@H](CC[C@@H]6[C@@H]5CC[C@]5(C)[C@@H](C7=CC(=O)OC7)CC[C@]65O)C4)O[C@@H]3C)O[C@@H]2C)C[C@H](O)[C@@H]1O	?	-74.4%
CC(=O)c1cccc(C#Cc2ccccc2)c1	204.8%	0.0%
